In PubChem BioAssay (NCI):
About 83,000 compounds went through this panel and 20% of them were active in at least one assay; those are over-represented in the sample as a whole.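 Single-concentration screen, 48 h exposure, 96-well plates. Endpoint: percent growth. Below 10 = active.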 A number with no mark means an inactive call. Calls of active or inactive are those of the source.

Legend:
Assay in all cases: NCI-60 one-dose screen, 48 h (100 = growth as untreated, 0 = no growth, -100 = all killed)
Conditions in all cases: 10 µM unless noted
NCI-H23 lung = tested on: NCI-H23 lung
NCI-H226 lung = tested on: NCI-H226 lung
NCI-H322M lung = tested on: NCI-H322M lung
HOP-62 NSCLC = tested on: HOP-62 NSCLC
NCI-H460 lung = tested on: NCI-H460 lung
HOP-92 NSCLC = tested on: HOP-92 NSCLC
NCI-H522 lung = tested on: NCI-H522 lung
A549/ATCC NSCLC = tested on: A549/ATCC NSCLC
786-0 renal = tested on: 786-0 renal
COLO 205 colon = tested on: COLO 205 colon
DU-145 prostate = tested on: DU-145 prostate
K-562 leukemia = tested on: K-562 leukemia
MALME-3M melanoma = tested on: MALME-3M melanoma
MDA-MB-231 breast = tested on: MDA-MB-231 breast
RXF 393 renal = tested on: RXF 393 renal
SF-268 CNS = tested on: SF-268 CNS
SF-295 CNS = tested on: SF-295 CNS
SF-539 CNS = tested on: SF-539 CNS
UACC-257 melanoma = tested on: UACC-257 melanoma
M14 melanoma = tested on: M14 melanoma

Row | Structure (SMILES) | growth (NCI-H23 lung) | growth (NCI-H226 lung) | growth (NCI-H322M lung) | growth (HOP-62 NSCLC) | growth (NCI-H460 lung) | growth (HOP-92 NSCLC) | growth (NCI-H522 lung) | growth (A549/ATCC NSCLC) | growth (786-0 renal) | growth (COLO 205 colon) | growth (DU-145 prostate) | growth (K-562 leukemia) | growth (MALME-3M melanoma) | growth (MDA-MB-231 breast) | growth (RXF 393 renal) | growth (SF-268 CNS) | growth (SF-295 CNS) | growth (SF-539 CNS) | growth (UACC-257 melanoma) | growth (M14 melanoma)
1 | C=C1CCC2C3(C)COC(c4ccc(F)cc4)OC3CCC2(C)C1CC(O)C1=CCOC1=O (stereo not given) | 51.2% | 58% | 82.1% | 81.7% | 93.8% | 45.9% | -28.2% (active) | 59.6% | 19.4% | 22.8% | 59.3% | 15.2% | 63.2% | 53.5% | 35.7% | 103% | 64.7% | 56.3% | 57.9% | 24.7%
2 | COc1ccc(C2=NN(c3ccccc3)C(c3ccc(OC)c(OCc4ccccc4)c3)C2)cc1OC (stereo not given) | 99.8% | 85.4% | 102% | 96.7% | 105% | 109% | 78.2% | 101% | 90.9% | 115% | 105% | 95% | 92.6% | 100% | 98.1% | 96.5% | 107% | 99.9% | 103% | 104%
3 | O=C(N=Nc1c(O)[nH]c2ccc(Cl)cc12)c1ccc2nc(-c3ccccc3)[nH]c2c1 | 29.9% | 91.1% | 15.8% | 81.3% | 26.3% | 77% | 8.85% (active) | 94.3% | 47.4% | 62% | 10.9% | 29.3% | 8.71% (active) | -33.1% (active) | 59.1% | 21.8% | 63.6% | 34% | 109% | 68.6%
4 | O=C(COc1ccc(NC(=O)Nc2ccc(Cl)cc2)cc1)N/N=C/c1ccccc1 | -94.5% (active) | -89.2% (active) | -40.4% (active) | -84.6% (active) | -79.3% (active) | -77.9% (active) | -83.5% (active) | -78.3% (active) | -82% (active) | -66.5% (active) | -23.9% (active) | -15.2% (active) | -90.8% (active) | -87.9% (active) | -85.2% (active) | -55.2% (active) | -96.6% (active) | -95.3% (active) | -36.6% (active) | -66.1% (active)
5 | COc1cc2oc(-c3cccc(NC(=O)[C@H](Cc4ccccc4)NC(=O)OC(C)(C)C)c3)cc(=O)c2c(OC)c1OC | 39.1% | 28% | 46.1% | 49% | 11.5% | 61.7% | 30.3% | 24.7% | 43.8% | 33.8% | 35.7% | 23% | 35% | 42.7% | 31% | 62% | 36.8% | 43.1% | 75.5% | 51.7%
6 | Cc1cc(=O)oc2cc(OCCCOc3ccc(/C=C/C(=O)Nc4ccccc4N)cc3)ccc12 | 45.2% | 18.4% | 54.7% | 16.7% | 14.5% | 43.4% | -13.8% (active) | 25.8% | 26.1% | -53.6% (active) | 33.1% | 18.2% | 42% | -2.67% (active) | 49.5% | 21.9% | 27.4% | 1.75% (active) | 38.2% | 41.8%
7 | NC(=S)Nc1cccc(NC(N)=S)c1 | 98.5% | 98.1% | 88.3% | 119% | 110% | 105% | 97.2% | 93.9% | 108% | 137% | 101% | 9.26% (active) | 84.3% | 89.7% | 104% | 90.9% | 90.2% | 100% | 98.1% | 125%
8 | CCN(CC)c1ccnc(CNCCSC(c2ccccc2)(c2ccccc2)c2ccc(C)cc2)c1 | -78.7% (active) | -73.3% (active) | -10.4% (active) | -89.5% (active) | -79.6% (active) | -83.9% (active) | -80.3% (active) | -86.8% (active) | -93.1% (active) | -76.6% (active) | -59.7% (active) | -45.1% (active) | -93.1% (active) | -97.7% (active) | -87.5% (active) | -55.8% (active) | -97% (active) | -97.5% (active) | -90.1% (active) | -87.2% (active)
